Several values for one entry are separate records, joined by “and”; a condition that tells them apart may be missing. Identical values can stand only once. Records with an inconclusive call do not appear. A number with no mark means an inactive call. Activity calls are given as the source filed them. Calls follow the shape of the full dose curve. Positions of bridges follow the written chain, without caps; N, C: chain ends. Non-standard residues stand in square brackets, D forms with d. Residues, ends and D or L forms follow the SMILES beside them. *: point of attachment. X2 = CC[C@H](C)CCCCC(=O)*; Dab = NCC[C@H](N)C(=O)O
Assay: qHTS assay for small molecule agonists of the p53 signaling pathway - cell viability (AID 651633); also: nearly all actives have a fitted effect of over 30% in size;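 as to activity change, negative = cytotoxicity: p53RE-bla HCT reporter cells with a stable beta-lactamase p53 reporter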
Details: p53RE-bla HCT-116 viability, ATP luminescence, 16 h; series mostly up to 83.3 µM; activity change, negative = cytotoxicity: at the top concentration
Procedure, shortened: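 Viability counter-read: CellTiter-Glo luminescence (30 min, room temperature) in the same p53RE-bla plates. These plates had been exposed to compounds for 16 h at 37 C.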
% is scaled to controls: 0 for no effect and ±100 for the full control effect; potency is read from the fitted curve at half-maximal effect.

Compound	activity change, negative = cytotoxicity	Potency
C[C@]12C=CC(=O)N[C@@H]1CC[C@@H]1[C@@H]2CC[C@]2(C)[C@@H](C(=O)Nc3cc(C(F)(F)F)ccc3C(F)(F)F)CC[C@@H]12	-29.2%	
COc1ccc(C(=O)CCC(=O)O)c2ccccc12	12.7%	
COc1ccc2cc([C@H](C)CO)ccc2c1	12.6%	
Cn1c(=O)c2c(ncn2CCOC(=O)C(C)(C)Oc2ccc(Cl)cc2)n(C)c1=O	-10.3%	
CCCCCC(O)/C=C/C=O (centres undefined)	4.57%	
CCC(C)[C@H]1O[C@]2(C=C[C@@H]1C)C[C@@H]1C[C@@H](C/C=C(\C)[C@@H](O[C@H]3C[C@H](OC)[C@@H](O[C@H]4C[C@H](OC)[C@H](NC(C)=O)[C@H](C)O4)[C@H](C)O3)[C@@H](C)/C=C/C=C3\CO[C@@H]4[C@H](O)C(C)=C[C@@H](C(=O)O1)[C@]34O)O2 (some centres undefined)		2.98 µM (active) and 11.9 µM (active)
CC1(C)N=C(N)N=C(N)N1c1ccc(Cl)cc1		5.96 µM (active)
CN(C)C(=O)CCSC(SCCC(=O)O)c1cccc(/C=C/c2ccc3ccc(Cl)cc3n2)c1 (centres undefined)		29.8 µM (active)
C[C@H](CCCC(C)(C)O)[C@H]1CC[C@H]2[C@@H]3CC=C4C[C@@H](O)CC[C@]4(C)[C@H]3CC[C@]12C	11.7%	
CNC(=O)c1c(I)c(C(=O)NCC(=O)Nc2c(I)c(C(=O)O)c(I)c(C(=O)NCCO)c2I)c(I)c(N(C)C(C)=O)c1I	-6.08%	
C=C1CC[C@@H]2[C@](C)(CO)[C@H](O)CC[C@@]2(C)[C@@H]1C/C=C1/C(=O)OC[C@H]1O	17.3%	
C[C@H](CSC(=O)c1ccccc1)C(=O)N1C[C@@H](Sc2ccccc2)C[C@H]1C(=O)O	-8.95%	
C=C[C@]1(C)C[C@@H](OC(=O)CSCCN(CC)CC)[C@]2(C)[C@H](C)CC[C@]3(CCC(=O)[C@H]32)[C@@H](C)[C@@H]1O	-10.9%	
O=C(O)C1=C(CSc2nnnn2CS(=O)(=O)O)CS[C@@H]2[C@H](NC(=O)[C@H](O)c3ccccc3)C(=O)N12	5.1%	
COc1cc(/C=C/C(=O)N2CCN(CC(=O)N3CCCC3)CC2)cc(OC)c1OC	17.5%	
CCOC(=O)c1c[nH]c2cc(OCC(C)C)c(OCC(C)C)cc2c1=O	20.6%	
CCCCCCCCCCCCCCCCCCCCCCO	-7.43%	
CC1=C(/C=C/C(C)=C/C=C/C(C)=C/C(=O)Oc2c(C)c(C)c3c(c2C)CC[C@@](C)(CCC[C@H](C)CCC[C@H](C)CCCC(C)C)O3)C(C)(C)CCC1	22.9%	
CC(C)CCCC(C)NC(C)C (centres undefined)	4.54%	
O=C(O)CCC/C=C\C[C@@H]1[C@@H](/C=C/[C@@H](O)COc2cccc(C(F)(F)F)c2)[C@H](O)C[C@@H]1O	-6.2%	

Compound	activity change, negative = cytotoxicity	Potency
O=C(O)COc1ccc(CCNS(=O)(=O)c2ccccc2)s1	11.7%	
CO[C@H]1C[C@@H]2CC[C@@H](C)[C@@](O)(O2)C(=O)C(=O)N2CCCC[C@H]2C(=O)O[C@H]([C@H](C)C[C@@H]2CC[C@@H](OC(=O)C(C)(CO)CO)[C@H](OC)C2)CC(=O)[C@H](C)/C=C(\C)[C@@H](O)[C@@H](OC)C(=O)[C@H](C)C[C@H](C)/C=C/C=C/C=C/1C	6.85%	
CC[C@H](C)CCCCC(=O)N[C@@H](CCN)C(=O)N[C@H](C(=O)N[C@@H](CCN)C(=O)N[C@H]1CCNC(=O)[C@@H]([C@H](C)O)NC(=O)[C@H](CCN)NC(=O)[C@H](CCN)NC(=O)[C@H](CC(C)C)NC(=O)[C@@H](CC(C)C)NC(=O)[C@H](CCN)NC1=O)[C@@H](C)O (X2-[Dab]T[Dab][Dab][Dab][dL]L[Dab][Dab][dT]; lactam 4-C)	-10.4% [at 39.1 µM]	
C#C[C@]1(O)CC[C@H]2[C@@H]3CCC4=CC(=O)CC[C@@H]4[C@H]3C(=C)C[C@@]21CC	13.7%	
C=C1CC[C@H](O)CC1=C/C=C1\CCC[C@]2(C)[C@@H]([C@H](C)CCCC(C)(C)O)CC[C@@H]12		11.9 µM (active)
CC(=O)Nc1c(I)c(C(=O)O)c(I)c(N(C)C(C)=O)c1I	16.3%	
CC1(C)S[C@@H]2[C@H](NC(=O)[C@H](N)c3ccccc3)C(=O)N2[C@H]1C(=O)OCOC(=O)[C@@H]1N2C(=O)C[C@H]2S(=O)(=O)C1(C)C	-1.62%	
CNC(C)CCC=C(C)C (centres undefined)	-14.7%	
Cc1c(Cl)cccc1Nc1ncccc1C(=O)O	-23.5%	
CN(CCO)CC(O)Cn1cnc2c1c(=O)n(C)c(=O)n2C (centres undefined) (tested in a mixture with another compound)	-17.2%	
CC[C@H](C)CCCCC(=O)N[C@@H](CCN)C(=O)N[C@H](C(=O)N[C@@H](CCN)C(=O)N[C@H]1CCNC(=O)[C@H]([C@@H](C)O)NC(=O)[C@H](CCN)NC(=O)[C@H](CCN)NC(=O)[C@H](CC(C)C)NC(=O)[C@@H](CC(C)C)NC(=O)[C@H](CCN)NC1=O)[C@@H](C)O (X2-[Dab]T[Dab][Dab][Dab][dL]L[Dab][Dab]T; lactam 4-C)	-29.3%	
CCCCCCCCCCCC(=O)OC[C@@H](O)C1OC[C@H](O)[C@H]1O (some centres undefined)	9.14%	
CCOc1ccc(N=Nc2ccc(N)cc2N)cc1	-20.4%	
FCOC(C(F)(F)F)C(F)(F)F	13.3%	
CCNC(=O)[C@@H]1CCCN1C(=O)[C@H](CCCN=C(N)N)NC(=O)[C@H](CC(C)C)NC(=O)[C@@H](Cc1c[nH]c2ccccc12)NC(=O)[C@H](Cc1ccc(O)cc1)NC(=O)[C@H](CO)NC(=O)[C@H](Cc1c[nH]c2ccccc12)NC(=O)[C@H](Cc1cnc[nH]1)NC(=O)[C@@H]1CCC(=O)N1		8.41 µM (active)
C[N@+]12CCCC[C@@H]1CCC(=C(c1cccs1)c1cccs1)C2	-14.5%	
O=C(OC[C@H]1O[C@](O)(COC(=O)c2cccnc2)[C@@H](OC(=O)c2cccnc2)[C@@H]1OC(=O)c1cccnc1)c1cccnc1	16.8%	
COC(=O)CCC[N+](C)(C)C	-7.82%	
CCCCCCCCCCCCCCCC(=O)OCC(COC(=O)CCCCCCCCCCCCCCC)OC(=O)CCCCCCCCCCCCCCC	-13.2%	

Reference: PubChem BioAssay (Tox21)
